# Test results: the supplement of paper PMC11634586
# Where a name gives a salt, the structure may show the parent alone.
# Tested on: NCI-H1688
# Experiment: inhibition of cell viability relative to untreated control (fraction); higher = stronger growth inhibition, active = 0.5 or more
# Conditions: 30 µM; 24 h
# In short: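 Values are inhibition of cell viability expressed as a fraction, derived from viability normalised to untreated cells. NCI-H1688 small cell lung cancer cells in 96-well plates were exposed to a natural compound library (TargetMol) at 30 µM for 24 h at 37°C with 5% CO2, and Cell Counting Kit-8 absorbance at 450 nm was then read.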
row,SMILES,inhibition of cell viability
1,O=C(O)c1cc(O)c(O)c(O)c1 [Gallic acid],0.44 (inactive)
2,COC(=O)[C@@H]1[C@H]2C[C@H]3c4[nH]c5ccccc5c4CCN3C[C@@H]2CC[C@@H]1O [Yohimbine hydrochloride],0.0994 (inactive)
3,C[C@@H]1C(=O)O[C@H]2C[C@@]34[C@H]5C[C@@H](C(C)(C)C)[C@]36[C@@H](OC(=O)[C@@H]6O)O[C@@]4(C(=O)O5)[C@]21O [Ginkgolide A],-0.028 (inactive)
4,OC[C@H]1O[C@@H](O[C@@H]2[C@@H](CO)OC(O)(CO)[C@H]2O)[C@H](O)[C@@H](O)[C@H]1O (mixture of isomers) [Lactulose],0.135 (inactive)
5,COc1cc(OC)c2ccc(=O)oc2c1 [Citropten],-0.00623 (inactive)
6,CC(=O)Oc1cc(C)c(OC(C)=O)c2ccccc12 [Menadiol Diacetate],0.384 (inactive)
7,CC(=O)O[C@]1(C(C)=O)CC[C@H]2[C@@H]3C[C@H](C)C4=CC(=O)CC[C@]4(C)[C@H]3CC[C@@]21C [Farlutin],0.01 (inactive)
8,OC[C@H]1O[C@@H]2O[C@H]3[C@H](O)[C@@H](O)[C@@H](O[C@H]4[C@H](O)[C@@H](O)[C@@H](O[C@H]5[C@H](O)[C@@H](O)[C@@H](O[C@H]6[C@H](O)[C@@H](O)[C@@H](O[C@H]7[C@H](O)[C@@H](O)[C@@H](O[C@H]8[C@H](O)[C@@H](O)[C@@H](O[C@H]1[C@H](O)[C@H]2O)O[C@@H]8CO)O[C@@H]7CO)O[C@@H]6CO)O[C@@H]5CO)O[C@@H]4CO)O[C@@H]3CO [Beta-Cyclodextrin],0.0604 (inactive)
